# Assays:
# [1] = biological target: RAC-alpha serine/threonine-protein kinase (Homo sapiens) (UniProt P31749); conditions: at 0.1 µM
# [2] = biological target: RAC-alpha serine/threonine-protein kinase (Homo sapiens) (UniProt P31749); conditions: at 1 µM
# [3] = biological target: RAC-beta serine/threonine-protein kinase (Homo sapiens) (UniProt P31751); conditions: at 0.1 µM
# [4] = biological target: RAC-beta serine/threonine-protein kinase (Homo sapiens) (UniProt P31751); conditions: at 1 µM
# [5] = biological target: RAC-gamma serine/threonine-protein kinase (Homo sapiens) (UniProt Q9Y243); conditions: at 0.1 µM
# Sequence of RAC-gamma serine/threonine-protein kinase (Homo sapiens) (Q9Y243 whole entry): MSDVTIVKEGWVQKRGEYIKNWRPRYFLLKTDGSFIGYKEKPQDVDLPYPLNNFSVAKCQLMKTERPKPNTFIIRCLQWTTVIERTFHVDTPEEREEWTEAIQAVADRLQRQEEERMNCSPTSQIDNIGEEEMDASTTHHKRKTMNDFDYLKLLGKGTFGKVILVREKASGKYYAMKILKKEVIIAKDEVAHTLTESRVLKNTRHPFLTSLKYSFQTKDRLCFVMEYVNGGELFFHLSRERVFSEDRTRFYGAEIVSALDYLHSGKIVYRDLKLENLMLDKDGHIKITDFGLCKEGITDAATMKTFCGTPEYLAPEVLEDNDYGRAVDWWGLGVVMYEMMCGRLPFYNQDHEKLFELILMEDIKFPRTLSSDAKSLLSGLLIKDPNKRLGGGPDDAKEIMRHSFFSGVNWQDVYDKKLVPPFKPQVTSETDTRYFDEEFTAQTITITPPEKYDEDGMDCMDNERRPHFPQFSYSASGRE
# [6] = biological target: RAC-gamma serine/threonine-protein kinase (Homo sapiens) (UniProt Q9Y243); conditions: at 1 µM
# [7] = biological target: G protein-coupled receptor kinase 6 (Homo sapiens) (UniProt P43250); conditions: at 0.1 µM
# [8] = biological target: G protein-coupled receptor kinase 6 (Homo sapiens) (UniProt P43250); conditions: at 1 µM
# [9] = biological target: T1, Rhodopsin kinase GRK7 (Homo sapiens) (UniProt Q8WTQ7); conditions: at 0.1 µM
# T1 sequence (whole entry): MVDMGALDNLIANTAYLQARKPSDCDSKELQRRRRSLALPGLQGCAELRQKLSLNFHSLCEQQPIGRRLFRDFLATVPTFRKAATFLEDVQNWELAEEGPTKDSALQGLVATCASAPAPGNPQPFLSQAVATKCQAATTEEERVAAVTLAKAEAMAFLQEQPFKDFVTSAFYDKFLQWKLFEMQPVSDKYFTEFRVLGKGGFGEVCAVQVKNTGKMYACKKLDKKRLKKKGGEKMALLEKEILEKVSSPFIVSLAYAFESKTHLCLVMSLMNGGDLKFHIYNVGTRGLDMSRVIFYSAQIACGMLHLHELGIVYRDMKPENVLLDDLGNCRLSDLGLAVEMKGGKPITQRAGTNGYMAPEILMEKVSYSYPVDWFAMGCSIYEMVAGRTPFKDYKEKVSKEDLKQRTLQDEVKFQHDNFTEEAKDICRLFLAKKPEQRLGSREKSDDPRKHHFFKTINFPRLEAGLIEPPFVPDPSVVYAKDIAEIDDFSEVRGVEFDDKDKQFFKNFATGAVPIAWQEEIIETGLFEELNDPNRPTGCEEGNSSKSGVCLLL
# [10] = biological target: T1, Rhodopsin kinase GRK7 (Homo sapiens); conditions: at 1 µM
# [11] = biological target: Serine/threonine-protein kinase MRCK alpha (Homo sapiens) (UniProt Q5VT25); conditions: at 0.1 µM
# [12] = biological target: Serine/threonine-protein kinase MRCK alpha (Homo sapiens) (UniProt Q5VT25); conditions: at 1 µM
# [13] = biological target: Serine/threonine-protein kinase MRCK beta (Homo sapiens) (UniProt Q9Y5S2); conditions: at 0.1 µM
# Sequence of Serine/threonine-protein kinase MRCK beta (Homo sapiens) (Q9Y5S2 whole entry): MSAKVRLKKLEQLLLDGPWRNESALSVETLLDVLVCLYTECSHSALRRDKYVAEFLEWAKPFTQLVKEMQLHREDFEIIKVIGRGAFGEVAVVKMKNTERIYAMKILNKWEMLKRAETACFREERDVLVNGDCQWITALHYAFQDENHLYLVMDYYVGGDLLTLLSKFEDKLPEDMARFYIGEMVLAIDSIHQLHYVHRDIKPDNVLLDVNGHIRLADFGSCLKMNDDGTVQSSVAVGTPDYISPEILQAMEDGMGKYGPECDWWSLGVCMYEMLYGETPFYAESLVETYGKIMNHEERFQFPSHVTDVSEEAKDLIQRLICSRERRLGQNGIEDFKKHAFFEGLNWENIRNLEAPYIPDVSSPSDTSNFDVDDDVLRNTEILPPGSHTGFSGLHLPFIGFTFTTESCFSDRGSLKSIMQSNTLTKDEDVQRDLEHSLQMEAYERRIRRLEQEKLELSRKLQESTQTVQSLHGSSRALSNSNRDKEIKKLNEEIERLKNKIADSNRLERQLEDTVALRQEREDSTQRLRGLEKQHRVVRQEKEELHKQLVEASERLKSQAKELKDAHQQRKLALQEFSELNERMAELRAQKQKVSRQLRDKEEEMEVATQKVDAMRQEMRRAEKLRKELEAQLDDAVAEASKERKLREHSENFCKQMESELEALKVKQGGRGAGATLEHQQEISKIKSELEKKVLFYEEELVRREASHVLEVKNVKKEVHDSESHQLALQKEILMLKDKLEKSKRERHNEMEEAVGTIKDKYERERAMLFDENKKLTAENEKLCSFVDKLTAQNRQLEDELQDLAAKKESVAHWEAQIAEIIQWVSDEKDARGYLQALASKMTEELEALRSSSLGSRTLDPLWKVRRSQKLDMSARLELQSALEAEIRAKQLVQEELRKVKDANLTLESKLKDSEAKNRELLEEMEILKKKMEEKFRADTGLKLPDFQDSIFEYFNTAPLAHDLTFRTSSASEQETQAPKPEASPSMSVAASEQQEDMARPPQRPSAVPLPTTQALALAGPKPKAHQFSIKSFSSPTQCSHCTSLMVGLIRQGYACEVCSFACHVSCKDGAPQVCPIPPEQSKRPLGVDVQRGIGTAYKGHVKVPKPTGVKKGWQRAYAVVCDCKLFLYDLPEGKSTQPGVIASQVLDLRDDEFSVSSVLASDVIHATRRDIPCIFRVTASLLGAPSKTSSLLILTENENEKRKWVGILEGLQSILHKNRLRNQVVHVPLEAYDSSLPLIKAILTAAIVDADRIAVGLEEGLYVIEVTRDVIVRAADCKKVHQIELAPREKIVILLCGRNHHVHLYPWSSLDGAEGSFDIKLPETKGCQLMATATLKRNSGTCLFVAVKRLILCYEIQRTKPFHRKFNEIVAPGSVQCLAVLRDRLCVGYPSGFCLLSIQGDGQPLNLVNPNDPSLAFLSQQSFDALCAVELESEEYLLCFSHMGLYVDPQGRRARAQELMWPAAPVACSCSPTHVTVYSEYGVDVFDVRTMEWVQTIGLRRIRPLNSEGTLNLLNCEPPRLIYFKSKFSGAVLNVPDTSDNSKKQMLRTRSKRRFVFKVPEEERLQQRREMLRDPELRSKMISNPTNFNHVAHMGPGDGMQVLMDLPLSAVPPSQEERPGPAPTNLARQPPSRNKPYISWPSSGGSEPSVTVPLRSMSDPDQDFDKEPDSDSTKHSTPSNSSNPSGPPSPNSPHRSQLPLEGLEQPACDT
# [14] = biological target: Serine/threonine-protein kinase MRCK beta (Homo sapiens) (UniProt Q9Y5S2); conditions: at 1 µM
# [15] = biological target: Ribosomal protein S6 kinase alpha-5 (Homo sapiens) (UniProt O75582); conditions: at 0.1 µM
# Sequence of Ribosomal protein S6 kinase alpha-5 (Homo sapiens) (O75582 whole entry, looked up): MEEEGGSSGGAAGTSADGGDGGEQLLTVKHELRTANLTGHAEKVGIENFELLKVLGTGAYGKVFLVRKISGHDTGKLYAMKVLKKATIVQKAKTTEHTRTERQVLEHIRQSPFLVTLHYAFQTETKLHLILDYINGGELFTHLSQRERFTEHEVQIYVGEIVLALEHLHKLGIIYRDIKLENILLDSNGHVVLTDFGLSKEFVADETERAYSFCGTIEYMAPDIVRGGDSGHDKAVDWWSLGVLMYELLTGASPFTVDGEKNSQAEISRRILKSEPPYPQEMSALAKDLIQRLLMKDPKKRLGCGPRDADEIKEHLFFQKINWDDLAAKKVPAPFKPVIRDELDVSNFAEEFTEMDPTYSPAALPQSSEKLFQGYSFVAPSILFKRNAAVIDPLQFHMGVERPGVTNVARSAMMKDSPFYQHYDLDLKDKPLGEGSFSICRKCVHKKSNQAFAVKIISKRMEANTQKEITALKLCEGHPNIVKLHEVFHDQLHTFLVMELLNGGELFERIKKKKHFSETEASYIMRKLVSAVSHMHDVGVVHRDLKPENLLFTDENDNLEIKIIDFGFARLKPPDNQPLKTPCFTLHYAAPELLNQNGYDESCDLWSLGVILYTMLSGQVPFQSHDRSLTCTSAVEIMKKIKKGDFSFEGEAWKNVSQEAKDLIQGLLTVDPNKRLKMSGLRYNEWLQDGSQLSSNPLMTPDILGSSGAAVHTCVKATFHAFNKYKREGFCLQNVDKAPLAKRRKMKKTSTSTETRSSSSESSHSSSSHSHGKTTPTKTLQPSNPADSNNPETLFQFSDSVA
# [16] = biological target: Ribosomal protein S6 kinase alpha-5 (Homo sapiens) (UniProt O75582); conditions: at 1 µM
# [17] = biological target: Ribosomal protein S6 kinase alpha-4 (Homo sapiens) (UniProt O75676); conditions: at 0.1 µM
# Sequence of Ribosomal protein S6 kinase alpha-4 (Homo sapiens) (O75676 whole entry, looked up): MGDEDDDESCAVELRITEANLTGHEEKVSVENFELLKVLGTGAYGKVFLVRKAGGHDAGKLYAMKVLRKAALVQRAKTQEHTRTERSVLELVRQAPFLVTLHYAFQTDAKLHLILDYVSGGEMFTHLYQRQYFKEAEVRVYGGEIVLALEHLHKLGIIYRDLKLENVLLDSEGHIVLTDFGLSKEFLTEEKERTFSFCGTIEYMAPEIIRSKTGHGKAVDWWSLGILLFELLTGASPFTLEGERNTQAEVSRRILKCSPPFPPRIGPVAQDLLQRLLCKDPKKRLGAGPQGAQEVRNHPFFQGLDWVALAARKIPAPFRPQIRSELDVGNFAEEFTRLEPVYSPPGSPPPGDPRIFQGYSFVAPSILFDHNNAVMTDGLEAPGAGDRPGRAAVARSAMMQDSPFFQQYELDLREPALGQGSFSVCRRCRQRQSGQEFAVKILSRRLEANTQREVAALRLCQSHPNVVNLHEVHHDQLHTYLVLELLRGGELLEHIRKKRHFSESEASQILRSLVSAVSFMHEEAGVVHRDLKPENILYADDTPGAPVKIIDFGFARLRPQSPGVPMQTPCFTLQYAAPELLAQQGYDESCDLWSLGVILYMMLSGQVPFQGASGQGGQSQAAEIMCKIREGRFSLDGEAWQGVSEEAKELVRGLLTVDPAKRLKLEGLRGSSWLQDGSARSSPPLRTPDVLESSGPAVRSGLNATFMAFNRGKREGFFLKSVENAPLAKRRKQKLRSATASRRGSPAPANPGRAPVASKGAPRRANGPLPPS
# [18] = biological target: Ribosomal protein S6 kinase alpha-4 (Homo sapiens) (UniProt O75676); conditions: at 1 µM
# [19] = biological target: Ribosomal protein S6 kinase beta-1 (Homo sapiens) (UniProt P23443); conditions: at 0.1 µM
# Sequence of Ribosomal protein S6 kinase beta-1 (Homo sapiens) (P23443 whole entry, looked up): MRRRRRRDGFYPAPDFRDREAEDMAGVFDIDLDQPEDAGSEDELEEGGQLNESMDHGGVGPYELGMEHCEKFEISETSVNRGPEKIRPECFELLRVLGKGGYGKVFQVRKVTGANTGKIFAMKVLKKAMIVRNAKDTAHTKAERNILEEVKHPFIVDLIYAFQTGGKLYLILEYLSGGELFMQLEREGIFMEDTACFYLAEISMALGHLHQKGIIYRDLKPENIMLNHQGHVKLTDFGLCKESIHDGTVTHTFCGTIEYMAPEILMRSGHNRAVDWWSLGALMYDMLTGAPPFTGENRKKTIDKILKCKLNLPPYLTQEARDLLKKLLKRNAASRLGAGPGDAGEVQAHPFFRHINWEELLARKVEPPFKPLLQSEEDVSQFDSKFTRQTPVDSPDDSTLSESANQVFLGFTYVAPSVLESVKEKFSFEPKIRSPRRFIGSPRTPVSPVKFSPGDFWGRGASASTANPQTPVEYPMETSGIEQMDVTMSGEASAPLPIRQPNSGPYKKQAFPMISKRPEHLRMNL
# [20] = biological target: Ribosomal protein S6 kinase beta-1 (Homo sapiens) (UniProt P23443); conditions: at 1 µM
# Sequence of RAC-alpha serine/threonine-protein kinase (Homo sapiens) (P31749 whole entry): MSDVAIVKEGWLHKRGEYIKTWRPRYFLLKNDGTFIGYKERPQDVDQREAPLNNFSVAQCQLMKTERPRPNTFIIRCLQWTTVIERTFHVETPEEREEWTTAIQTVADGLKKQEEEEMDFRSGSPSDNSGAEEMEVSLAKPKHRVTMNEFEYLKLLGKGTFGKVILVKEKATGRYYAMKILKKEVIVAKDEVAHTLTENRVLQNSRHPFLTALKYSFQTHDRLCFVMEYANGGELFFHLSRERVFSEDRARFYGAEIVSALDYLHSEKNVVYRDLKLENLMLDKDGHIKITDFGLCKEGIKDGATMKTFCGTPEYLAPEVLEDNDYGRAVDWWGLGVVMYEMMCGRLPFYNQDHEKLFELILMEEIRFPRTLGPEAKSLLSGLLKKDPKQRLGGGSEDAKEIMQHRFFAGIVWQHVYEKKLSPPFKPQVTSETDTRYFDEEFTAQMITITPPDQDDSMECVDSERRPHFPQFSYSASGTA
Structure (SMILES),inhibition [1] [%],inhibition [2] [%],inhibition [3] [%],inhibition [4] [%],inhibition [5] [%],inhibition [6] [%],inhibition [7] [%],inhibition [8] [%],inhibition [9] [%],inhibition [10] [%],inhibition [11] [%],inhibition [12] [%],inhibition [13] [%],inhibition [14] [%],inhibition [15] [%],inhibition [16] [%],inhibition [17] [%],inhibition [18] [%],inhibition [19] [%],inhibition [20] [%]
CCN1CCC(CC(=O)Nc2n[nH]c3nnc(-c4cccc(F)c4F)cc23)CC1,0.38,0.44,-1.36,0.79,-0.3,3.08,1.19,2.16,6.3,3.7,-3.37,0.57,0.12,0.92,0.93,-0.87,2.22,1.55,0.65,0.08
CNC(=O)c1cc(-c2ccc(F)cc2)cc(-c2ccc(S(=O)(=O)N3CCCC3)cc2)c1N,0.66,0.31,1.23,1.37,0.7,3.34,1.55,2.77,9.52,2.15,1.92,0.6,-1.06,-0.2,9.11,8.3,1.23,1.99,0.63,1.47
CNC(=O)c1cccc(C#Cc2cncnc2Nc2ccc(OCc3cccc(F)c3)c(Cl)c2)c1,0.17,-0.5,0,0.98,0.81,-1.1,0.71,3.57,1.29,-1.25,-0.5,1.42,-0.81,-3.2,-0.16,-0.2,0.45,1.97,0.88,0.77
Cc1cccc2c1NC(=O)/C2=N\Nc1ccc(S(N)(=O)=O)cc1,1.04,1.19,2.18,1.39,1.07,1.15,2.1,3.62,1.49,-6.16,-1.02,-1.52,1.33,2.51,2.97,4.06,1.89,3.82,1.66,2.26
COC(=O)c1sc(-n2cnc3cc(OC)c(OC)cc32)cc1OCc1ccccc1C(F)(F)F,0.87,0.62,2.35,1.5,-0.55,1.41,-0.86,1.16,2.73,7.64,-0.56,-2.93,-0.49,-0.87,3.01,1.81,0.54,3.06,2.41,7.02
COc1cc2ncn(-c3cc(OCc4ccccc4C(F)(F)F)c(C(=O)N(C)C)s3)c2cc1OC,-0.4,-0.11,-0.31,0.45,0.89,1.26,-0.42,0.69,-2.57,3.66,0.01,0.75,-1.11,1.24,-0.57,-0.4,0.13,0.89,-0.55,-1.48
CN1CCC(n2cnc(-c3ccc(F)cc3)c2-c2ccnc(Nc3ccccc3)n2)CC1,0.23,1.05,0.63,0.8,2.25,5.43,2.34,2.65,2.84,6.42,0.81,10.7,1.12,2.04,1.99,3.4,1.72,3.56,0.19,1.05
Nc1nc(-c2ccc(F)cc2)c(-c2ccc3ncccc3n2)s1,0.67,1.34,2.24,2.19,5.53,1.9,5.89,5.57,6.78,7.94,-0.11,3.87,0.89,0.94,3.54,3.83,3.18,4.49,2.53,2.7
COc1ccc(-c2cc(-c3c[nH]nc3-c3ccccn3)ccn2)cc1,0.93,1.5,2.54,1.95,1.66,1.52,8.13,8.91,3.59,6.26,-0.6,3.02,-0.39,0.6,4.28,4.22,3.45,4.77,2.32,3.73
CCn1c(-c2nonc2N)nc2c(C#CC(C)(C)O)nc(OC[C@H](N)c3ccccc3)cc21,64.2,90.4,75.3,92,66.8,91.7,2.82,5.48,2.77,15,11.8,36.3,3.04,26.6,3.37,17.7,3.75,20.5,4.66,33.1
c1cc(-c2cnn3nc(N4CCOCC4)ccc23)nc(NC2CC2)n1,0.69,1.04,3.2,2.75,1.36,1.78,0.85,1.72,3.91,6.6,0.21,-0.69,0.92,0.61,3.83,3.75,0.89,6.24,1.29,3.7
c1ccc(-c2nc3n(c2-c2ccc4c(c2)OCO4)CCC3)nc1,0.15,0.19,0.67,0.83,0.55,0.06,3.19,2.38,1.13,3.19,1.51,-0.39,1.65,4.63,8.97,8.14,5.25,6.79,1.12,0.67
Fc1ccc(-c2nn3ncccc3c2-c2ccnc(Nc3ccc4c(c3)OCCO4)n2)cc1,0.05,0.97,1.99,1.14,0.88,1.56,2.14,1.87,1.38,5.57,1.99,20.4,-0.17,1.27,2.73,2.22,0.67,3.9,1.73,2.69
COc1cc(/C=N/Nc2ncnc3[nH]ncc23)ccc1O,0.87,0.81,1.01,0.76,1.65,0.92,4.89,5.42,2.24,5.07,0.11,2.49,0.6,1.83,4.13,13.9,2.93,8.42,3.45,21.4
COc1ccc(-c2nn3ncccc3c2-c2ccnc(Nc3ccc4c(c3)OCCO4)n2)cc1,-0.35,-0.09,-0.91,-0.18,0.24,2.32,-1.91,-1.49,4.16,2.81,-0.27,-2.49,0.2,0,0.41,-0.38,1.07,-0.23,0.77,-0.95

# Reference: ChEMBL document CHEMBL1961873, “Compounds: GSK PKIS; Assays: Nanosyn kinase panel” (2012)
